Shown is part of a subset that was picked to be rich in hits.
Sa helicase inh: blocks Staphylococcus aureus DNA helicase | hit rate 0.05% among 120,000 | inhibition, % (concentration not given with the values) | AID 485395 | purified S. aureus helicase, fluorescence unwinding assay; in the data active means inhibition above about 25%, passing the limit was not always enough;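 further: 0% = mean of negative control wells and 100% = mean of positive control wells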
Sa growth inh: blocks Staphylococcus aureus growth; S. aureus RN4220 growth, OD600, 20 h, 42 °C; stronger effect = lower value; relative growth, % (test concentration not listed); hit rate 0.53% among 170,000;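 active means relative growth at most 50% at the other temperature and 20+ points below 30 °C, or under 10% at both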
* hit, by the source's call; . = not tested or not shown.

SMILES	Sa helicase inh	Sa growth inh
CN(C)c1ccc(/C=N/n2cnnc2)cc1	-23	89
O=C(O)C1CCCN1S(=O)(=O)c1ccccc1C(F)(F)F (stereo not drawn)	5	96
COC(=O)c1ccc(S(=O)(=O)N(C)C)o1	5	102
CCc1ccc(OC(=O)/C=C/c2ccco2)cc1	-2	106
Cn1ccccc1=S	-2	101
CN(C)c1ccc2sc(=S)[nH]c2c1	-9	44
O=Cc1c(O)c2ccccc2c2ccccc12	-2	9.1*
O=C(Cn1c(CO)nc2ccccc21)Nc1ccccc1	13	83
N#C/C(=C\c1ccccc1)c1cccc(Cl)c1	.	44*
Cc1oc2c(c1C(=O)NCc1ccccn1)C(=O)c1ccccc1C2=O	4	0.6*
O=C(O)c1ccc(O)c(SCN2CCCCC2)c1	-3	4.1*
O=C(Cc1ccc(F)cc1)N1CCC(c2nc3c(nnn3Cc3ccc(Cl)cc3)c(=O)[nH]2)CC1	.	6.4*
CC1(C)C(C(=O)O)N2C(=O)CC2S1(=O)=O (stereo not drawn)	-35	27*
FC(F)(F)c1cc(-c2ccccc2)nc(N2CCCC2)n1	3	102
O=C(NCc1csc(-c2cccs2)n1)c1ccc2nsnc2c1	.	93
O=c1oc2ccccc2c(O)c1C=Nc1ccccc1	9	95
O=C(O)C1=C(CSc2nnnn2CS(=O)(=O)O)CS[C@@H]2C(NC(=O)[C@H](O)c3ccccc3)C(=O)N12 (stereo partly drawn)	.	-0.7*
CC(=O)N(C)Cc1nc(-c2ccc(Cl)cc2)no1	-4	110
COc1ccc2c(ccc(/C=C3\Sc4ccccc4N3C)[n+]2C)c1	-222	4.7*
COC(=O)/C(=C(/O)CSc1nnc(COc2ccccc2Cl)n1C)c1nc2ccccc2[nH]1	16	98
O=C(CCC(=O)n1ncc2ccc(Cl)cc21)NCc1cccnc1	21	82
N#Cc1ccccc1CSc1nsc(SCc2ccccc2C#N)c1C#N	-4	111
Cc1ccc(Cn2c(C(C)O)nc3ccccc32)cc1 (stereo not drawn)	20	.
Cn1c(=NC(=O)c2cc(=O)c3ccccc3o2)sc2cc(Br)ccc21	10	.
COc1cccc(CNc2ccc3c(c2)ncn3C2CCCCC2)c1	2	0.1*
SMILES	Sa helicase inh	Sa growth inh
O=C1C=CC(=O)N1c1cccc2ccccc12	10	91
O=C(CCc1ccccc1)Nc1nnc(-c2ccccc2)o1	-15	.
CC(C)c1cc2cc(/C=C/C(=O)O)c(O)cc2o1	8	-0.3*
CN(C(=O)c1cc2c(s1)-c1ccccc1OC2)C1CCCCC1	12	89
CC(C)Sc1ncc(Cl)c(C(=O)Nc2nnc(C(C)C)s2)n1	.	97
Cc1nn(C2CCS(=O)(=O)C2)c(Cl)c1CNCC(=O)Nc1ccc(F)c(F)c1 (stereo not drawn)	4	109
COc1ccc(-c2cc(C(F)(F)F)nc(NCc3ccccc3)n2)cc1	.	98
O=C(Oc1c(Cl)cc(Cl)c2cccnc12)c1ccco1	32	1.7*
N=C1/C(=C2\Nc3ccccc3S2)CC(=O)N1Cc1ccco1	-24	41
CN1CCN(CC(=O)N(c2ccccc2)c2ccc(O)cc2)CC1	1	86
COc1cc(S(=O)(=O)N2CCCC2)c(OC)cc1C	4	102
CCOc1ccccc1C1C=CCC1 (stereo not drawn)	-5	97
C[C@H]1[C@H](NC(=O)/C(=N\OC(C)(C)C(=O)O)c2csc(N)n2)C(=O)N1S(=O)(=O)O	.	90
CC(=O)Oc1ccc(C)cc1-n1nc2ccccc2n1	0	46*
Fc1ccc(Nc2nc(-c3ccncc3)nc3ccccc23)cc1	8	107
Cc1cccc(Cn2nnc3c(=O)[nH]c(C4CCN(C(=O)c5ccccc5F)CC4)nc32)c1	.	103
CC1=NN(c2cccc(C(F)(F)F)c2)C(=O)C1	-5	0.4*
COC(=O)c1sccc1S(=O)(=O)N1CCC2(CC1)OCCO2	-15	104
C[C@@H]1CN(c2c(F)c(N)c3c(=O)c(C(=O)O)cn(C4CC4)c3c2F)C[C@H](C)N1	.	-0.1*
CNC(=S)NCc1ccco1	.	106
Cc1sc2nc(SCC(=O)NC3CCCCC3)[nH]c(=O)c2c1C	4	81
C=CCN(CC=C)Cn1nc(Nc2ccccc2F)sc1=S	-11	71
CCCNC(C(=O)Nc1cc(C)ccc1C)c1ccccc1 (stereo not drawn)	-4	87
CNC(=O)Nc1cc(C(F)(F)F)cc(C(F)(F)F)c1	.	78
NC(=O)c1ccccc1NC(=O)Nc1ccccc1	3	104
SMILES	Sa helicase inh	Sa growth inh
CCn1cc(C(=O)O)c(=O)c2cc(F)c(N3CCNCC3)cc21	.	-0.1*
Cc1nnc(SCC(=O)NC2CCCCCC2)[nH]c1=O	12	0.2*
Oc1cc2c(cc1C(c1ccc(C(F)(F)F)cc1)N1CCN(c3ccccc3)CC1)OCO2 (stereo not drawn)	0	-0.7*
Cc1cc(OCCCCCn2ccnc2)cc(C)c1Cl	31	-0.9*
O=C(N[C@@H](CO)[C@H](O)c1ccc([N+](=O)[O-])cc1)C(Cl)Cl	.	0.2*
Fc1ccc(Nc2nc3ccccc3nc2Nc2ccc(F)cc2)cc1	6	-0.4*
CCCOC(=O)c1cc(-c2ccc(/C=C3\C(=O)N(CCCO)C(=O)C(C#N)=C3C)o2)ccc1Cl	-13	67
C[C@H]1c2cccc(O)c2C(O)=C2C(=O)[C@]3(O)C(O)=C(C(N)=O)C(=O)[C@@H](N(C)C)[C@@H]3[C@@H](O)[C@@H]21	.	-0.6*
N#CCn1ccccc1=O	9	94
FC(F)(F)c1cc(-c2cccs2)nc2cc(-c3ccco3)nn12	.	111
CCCNCc1nc(-c2ccc(Cl)cc2)no1	-22	112
COC(=O)c1c(COc2ccccc2)n[nH]c1C	.	113
COc1ccc(S(=O)(=O)n2c(=O)cnc3ccccc32)cc1	18	77
Cc1ccc(CNC(=O)CC2(CC(=O)O)CCCC2)cc1	15	116
Cn1nnnc1SCC1=C(C(=O)O)N2C(=O)C(NC(=O)C(OC=O)c3ccccc3)C2SC1 (stereo not drawn)	.	-0.7*
CCN(CC)/N=N/c1[nH]nc2nc(C)cc(C)c12	10	7.2*
CN1/C(=C\C(=O)COC(=O)C2CC(=O)N(Cc3ccccc3)C2)C(C)(C)c2ccccc21 (stereo not drawn)	-20	102
O=C(CSc1cccc(C(F)(F)F)c1)Nc1ccc(F)cc1F	.	111
CN1CCC(NC(=O)c2cccs2)CC1	1	109
CCC(=O)O[C@H]1[C@H](O[C@@H]2[C@@H](C)[C@H](O[C@H]3C[C@@](C)(OC)[C@@H](O)[C@H](C)O3)[C@@H](C)C(=O)O[C@H](CC)[C@@](C)(O)[C@H](O)[C@@H](C)C(=O)[C@H](C)C[C@@]2(C)O)O[C@H](C)C[C@@H]1N(C)C	.	-0.9*
CCOc1cc(S(=O)(=O)N2CCC(c3nc4ccccc4s3)CC2)c(OCC)cc1S(=O)(=O)N1CCOCC1	7	122
COC(=O)c1ccc(C(c2cc3c(cc2O)OCO3)N2CCN(c3ccccc3)CC2)cc1 (stereo not drawn)	9	-0.2*
COc1ccc(CCNC(=O)Cn2cnc3c(cnn3-c3ccccc3)c2=O)cc1OC	6	105
Cc1cccc(NC(=O)c2c(NC(=O)C(F)(F)F)sc3c2CCCCC3)c1	.	35
CCCCOc1ccc(C(=O)OCC2CCCN3CCCCC23)cc1OC (stereo not drawn)	13	43*
SMILES	Sa helicase inh	Sa growth inh
Cc1cccc(C)c1NCc1nnc(SCC#N)n1-c1ccccc1	5	95
N#CCSc1ncnc2cc(-c3ccc(Cl)cc3)sc12	-40	85
O=c1cc(CSc2ccc(Cl)cc2)[nH]c(=S)[nH]1	8	84
COC(=O)c1c(C)[nH]c(C(=O)CN(C)Cc2cccc(OC)c2)c1C	9	98
COc1cc2nc(N3CCN(c4cc(C)ccc4C)CC3)nc(N)c2cc1OC	-12	-0.7*
Cc1ccc(C)n1-c1ccc2ncsc2c1	-13	.
CCCCC(=O)Nc1nnc(-c2ccc(Cl)s2)o1	5	8.8*
CCC1CCc2[nH]c(=S)c(C#N)c(C(F)(F)F)c2C1 (stereo not drawn)	16	8.0*
Oc1c(Cl)cc(Cl)c2cccnc12	.	65
CC(C)(O/N=C(\C(=O)N[C@@H]1C(=O)N2C(C(=O)[O-])=C(C[n+]3ccccc3)CS[C@H]12)c1csc(N)n1)C(=O)O	.	77

Screening results: PubChem, ICCB-Longwood Screening Facility, Harvard Medical School
